# Source: PubChem BioAssay (several laboratories)
# PTK2B oligo ant – antagonists of human Pyk2 oligomerization. Q14289. Q293 cells, Pyk2 FERM NanoBiT luminescence; hits give low values. z-score (the deposit names both 25 µM and 10 µM). actives 0.83% (n = 99,000);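 active = Z-score of -3 or lower, scaled per plate to the spread of control and sample wells; inactive = z-score above -3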;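 note: negative z-score means lost luminescence so less FERM oligomerization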
# PostGolgi ctrl – growth of the yeast control strain, post-Golgi counter-screen; efflux-deficient yeast background strain, growth absorbance A615, 16 h; inhibition, % at 10 µM; actives 5% (n = 98,000)
# PostGolgi yeast – growth inhibition of a yeast mutant, post-Golgi transport screen. post-Golgi transport phenotypic cell assay. actives 0.9% (n = 98,000). inhibition, % at 10 µM;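 note: yeast cells grown in 1536-well plates; yeast grown about 18 h at 30C before absorbance read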
# Cav32 inh – inhibitors of human Cav3.2 T-type calcium channel | O95180 | Cav3.2-expressing cells, Fluo-4 calcium fluorescence FDSS; hits give low values | B-score at 10 µM | actives 4% (n = 100,000) | AID 449739;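 active = single-dose well whose peak fluorescence ratio is a statistical outlier from its plate by either plate-standardised score or position-corrected B-score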
# * hit, by the source's call; / = no result shown. Hits are enriched below; roughly 8% of the tested compounds scored in any of these assays. Cut-off read from the data, not from the text of the source, unless noted: active = inhibition above about 30%; inactive = the rest.
SMILES,PTK2B oligo ant,PostGolgi ctrl,PostGolgi yeast,Cav32 inh
CC(C)(C)NC(=O)NC(=O)CSc1nnc(COc2ccccc2Cl)o1,0.97,7,-10,-6*
O=S1(=O)CCN2C(=N1)Sc1c2ccc2c1CCCC2,-0.06,14,0,0.38
COc1ccc2c(c1)c(=O)c(C(=O)c1ccccc1)cn2Cc1ccc(C)cc1,/,/,/,-5.5*
CCN(CC)c1ccc(C(=O)OCC(=O)NCC2CCCO2)cc1 (configuration not stated),0.33,9,7,0.4
CC1(C)Cc2c(sc3nc(SCC(=O)NCc4ccco4)n(-c4ccccc4)c(=O)c23)CS1,0.83,1,-2,-2.6
COc1ccc(-c2n[nH]c(C)c2-c2ccc(Cl)cc2)c(O)c1OC,-2.4,51*,0,-0.92
Cc1ccsc1-c1nc(-c2ccccc2)c(-c2ccccc2)[nH]1,-1.6,14,-2,0.27
Cc1nnc(-c2cccc(Br)c2)c2cn(-c3cccc(Br)c3)nc12,-0.84,19,7,-0.5
CCOC(=O)c1cc(C(C)(C)C)oc1CNC(=O)c1c(C)oc2c1CCCC2,-0.52,/,/,-4.6*
CC(=O)Nc1cccc(-c2csc(Nc3cc(C)ccn3)n2)c1,-1,31*,1,-3
CC1CCCCC1NC(=O)COC(=O)c1ccc(N(C)C)cc1 (configuration not stated),-3.1*,2,4,0.34
COCCNC(=O)CNC(=O)c1nn(-c2ccc(OC)c(Cl)c2)c(=O)c2ccccc12,-0.9,-3,-8,0.98
c1ccc2[nH]c(CSc3nc4ccccc4s3)nc2c1,0.79,12,-6,-6.4*
N/C(=N/O)c1nc(N2CCCC2)nc(N(c2ccccc2)c2ccccc2)n1,-0.83,17,0,-3.4
Cc1cc(Br)ccc1NC(=O)CCN1C(=O)c2ccncc2C1=O,-0.13,33*,9,0.76
Cc1ccc(-n2nnnc2-c2cnc(-c3cccnc3)nc2C(F)(F)F)cc1,-1.9,8,2,-1.4
Cc1ccc(Cl)c(OCCCCN(C)Cc2ccccc2)c1,-0.21,34*,93*,-0.44
Cc1ccc(-c2csc3ncnc(SCC(=O)Nc4nnc(C)s4)c23)cc1,-0.32,33*,-5,0.001
O=C(C1CCCO1)N1CCN(c2c3c(nc4cc(-c5ccc(F)cc5)nn24)CCC3)CC1 (configuration not stated),-0.58,19,-2,0.08
CCN(CC)S(=O)(=O)c1cc(C(=O)Nc2cc(Cl)ccc2N2CCN(C)CC2)ccc1Cl,-0.29,16,4,-7.6*
Cc1ccc(-c2nnc(N3CCN(c4ccccn4)CC3)c3ccccc23)cc1,-2.9,57*,0,/
O=C(COc1ccc(Cl)cc1Cl)Nc1nc2n(n1)C(c1ccccc1)CC(=O)N2 (configuration not stated),-0.72,-1,-4,-3.7*
COCCN1C(=O)c2ccccc2C(C(=O)Nc2ccc3c(c2)OCCO3)C1c1ccc(F)cc1 (configuration not stated),-3.4*,14,-8,0.55
COC(C[C@H]1O[C@H]1[C@H](O)[C@H](C)OCc1ccccc1)OC,/,/,/,-1.1
CC1=C(C(=O)Nc2ccccc2)C(c2ccc(C(C)C)cc2)N2C(=O)CSC2=N1 (configuration not stated),0.42,8,-5,-1.7
SMILES,PTK2B oligo ant,PostGolgi ctrl,PostGolgi yeast,Cav32 inh
O=[N+]([O-])c1cccnc1N1CCC(c2cc(-c3ccc(Cl)cc3)n[nH]2)CC1,-2.9,69*,3,-1.7
COc1ccc(S(=O)NC2CCCCC2)c(OC)c1C (configuration not stated),3.9,-2,8,0.4
CCOC(=O)c1c(NC(=O)C(C)NCc2ccco2)sc2c1CCC(C)C2 (configuration not stated),0.35,14,-1,-0.97
O=C(Nc1ccc(Cn2nnc3ccccc32)cc1)c1ccco1,0.83,8,-10,1.1
CC1=C(C(=O)Nc2ccccc2)C(c2ccc(C)o2)N2C(=O)CSC2=N1 (configuration not stated),/,-1,0,-7.9*
Cc1cccc(-c2cc3nc4c(c(N5CCC6(CC5)OCCO6)n3n2)CCCC4)c1,-1.2,/,/,/
CCOC(=O)c1c(-c2cccs2)csc1NC(=O)C(C)(C)C,-0.8,2,1,-0.19
CC(C)C(=O)N1CCN(c2ccc(NC(=O)c3ccc4c(c3)OCCO4)cc2Cl)CC1,-3.6*,1,2,-0.7
Cc1cccc(C)c1NC(=O)C(c1ccccc1)N1CCC2(CC1)OCCO2 (configuration not stated),-1.1,/,/,-0.97
COc1ccc(N(CC(=O)Nc2ccc(S(=O)(=O)N3CCCCC3)cc2)S(C)(=O)=O)cc1OC,-1.5,-5,-1,-1.8
C=CCOC(=O)C1=C[C@H](c2ccc(Br)cc2)C[C@H](OCc2ccc(CO)cc2)O1,/,/,/,-0.48
c1coc(CNc2nc3ccccc3n2CCN2CCOCC2)c1,1.8,5,8,1.3
O=C(O)c1cc(NCc2ccc3c(c2)OCO3)ccc1N1CCOCC1,-0.31,-2,32*,0.51
O=S(=O)(c1cccc(-c2csc(-c3cccnc3)n2)c1)N1CCCCC1,-2.8,32*,-2,-1.2
COc1ccccc1CNC(=O)C1CCN(C(=O)N(C)C)CC1,0.03,0,-5,-1.2
COc1ccccc1NC(=O)C(=O)NNC(=O)c1ccco1,-0.41,3,8,-0.14
CCSc1nnc(NC(=O)c2ccc3c(c2)OCO3)s1,0.54,41*,10,0.068
COc1ccc(C2/C=C\CN(Cc3ccc(N(C)C)cc3)CC(=O)N2Cc2ccc(F)cc2)cc1 (configuration not stated),/,/,/,-0.35
CCc1ccc2oc(-c3cc(N)ccc3Cl)nc2c1,0.46,35*,1,-0.82
C=C(C)CSc1nnc([C@@H](NC(=O)OC(C)(C)C)C(C)CC)o1 (some centres not stated),0.05,14,2,-2.2
Cc1nn(Cc2ccc(Cl)cc2Cl)c(C)c1NC(=O)NC12CC3CC(CC(C3)C1)C2,-0.5,16,17,-4.2*
Cc1ccccc1NC(=O)c1sc2nc3c(c(-c4ccco4)c2c1N)CCC3,-0.38,7,0,-3.3
COc1cccc(OCc2nnc(SCC(=O)NCc3ccco3)n2CCc2ccccc2)c1,-0.33,7,2,-7.6*
Cc1ccc(N2CCN(C(=O)CCc3nc4ccccc4[nH]3)CC2)c(C)c1,/,11,-2,-4.8*
COc1ccnc(Oc2ccc3ccccc3c2)c1C#N,0.12,7,-6,/
SMILES,PTK2B oligo ant,PostGolgi ctrl,PostGolgi yeast,Cav32 inh
COc1ccc(C(c2nnnn2C(C)(C)C)N2CCN(c3nc4ccccc4s3)CC2)cc1 (configuration not stated),-1,16,0,-5.3*
CCNC(=O)COc1ccc2ccccc2c1,0.95,1,6,0.66
Cc1cc(C)c2cc(CN(CCO)C(=O)Nc3ccc(Cl)cc3)c(=O)[nH]c2c1,/,47*,5,-1.1
Cc1ccc2nc(NC(=O)Cc3cccs3)sc2c1,-0.01,3,9,-3.6*
CCCCCCCC(=O)N/N=C/c1ccco1,-0.38,16,2,0.16
C=CCOc1cccc(C2C(C(=O)c3ccco3)=C(O)C(=O)N2CCN(CC)CC)c1 (configuration not stated),0.44,6,-7,1.2
